Sampled rows, rich in hits. Any-hit rate of the full collection: about 2.2%.
TROY signal inh = blocks TROY-dependent signaling in reporter cells. Q293 LMP1-TROYcd NF-kB luciferase reporter, 4 h. inhibition, % at 10 µM. 0.98% of 360,000 active. AID 1347056;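 active = compounds whose plate-normalised and pattern-corrected inhibition of the luciferase reporter signal at the single screening dose is 50% or more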
HSP90 inh = HSP90 refolding inhibition in rabbit reticulocyte lysate; luciferase refolding luminescence, 3 h; inhibition, % at 5.6 µM; 0.91% of 290,000 active; AID 1789;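 active = inhibition above the screen-wide mean plus 3 SD, computed separately per campaign, cut at about 16% in these data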;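 note: 0% = DMSO wells and 100% = 60 µM geldanamycin wells; inhibitors lower the luminescence because luciferase stays unfolded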
TWEAK Fn14 block = inhibitors of TWEAK-Fn14 interaction signaling. TWEAK-stimulated Fn14 reporter cells, luciferase luminescence, 8 h. inhibition, % at 10 µM. 2% of 360,000 active. AID 1159606; in the data active = inhibition above about 50%
LGR2 inh = inhibitors of bursicon-induced Drosophila LGR2 receptor cAMP signaling; HEK293 LGR2, CRE-luciferase, bursicon-stimulated, 4 h; AID 720647; 0.35% of 380,000 active; inhibition, % at 9.99 µM;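 active = drop in luminescence signal, shown as inhibition above about 50% in the replicate tests, limit read from the data, passing the limit was not always enough; inconclusive = probably only some replicates passing the limit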;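 note: agonist challenge used bursicon conditioned medium at about half maximal strength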
* = called active by the depositor; ? = inconclusive; . = no result given; ! = not confirmed by another sample.

SMILES	TROY signal inh	HSP90 inh	TWEAK Fn14 block	LGR2 inh
COC(=O)c1cc2c(c3c4cc(C)ccc4n(S(=O)(=O)c4ccc(C)cc4)c13)C(=O)N(Cc1ccccc1)C2	.	.	.	-5.6
CCOC(=O)CSc1nnc(NC(=O)c2cc([N+](=O)[O-])cc([N+](=O)[O-])c2)s1	66.3*	4.1	85.1*	-0.7
O=C(Nc1nc2ccccc2[nH]1)c1cccc(Br)c1	-31.9	12.4	31.1	-112.7
CC1=C(C(=O)OCc2ccc3c(c2)OCO3)C(c2ccccc2)NC(=O)N1 (stereo not given)	58.6*	2.6	87.4*	32.6
COc1ccc(NC(=O)N(C)C[C@H]2OCCCC[C@@H](C)Oc3ccc(NC(=O)Cc4ccccc4)cc3C(=O)N([C@@H](C)CO)C[C@@H]2C)cc1	.	.	.	5.8
Cc1ccc(NC(=O)c2cc(=O)c3ccccc3o2)cc1S(=O)(=O)N1CCOCC1	7.3	-2.9	15.1	22.9
O=C(CSc1ncnc2ccccc12)Nc1ccc2c(c1)OCCO2	-18.2	0.9	-3.0	-13.2
CC1(C(=O)Nc2ccc3c(c2)OCCO3)CCN1C(=O)C1(c2ccc(Cl)cc2)CC1 (stereo not given)	25.9	.	59.0*	-0.4
C[C@@H](NC(=O)C[C@H]1CC[C@H]2[C@@H](COc3ccc(NS(=O)(=O)c4ccc(Cl)cc4)cc3C(=O)N2C)O1)c1ccccc1	.	.	.	-6.9
CN(C)c1cccc(C(=O)OCc2cc(=O)oc3cc(O)ccc23)c1	-55.5	6.3	-4.8	.
CCCCCCc1cc2cc(C(=O)OCC)c(=O)oc2cc1O	2.9	0.1	41.0	-22.6
CCOC(=O)C1=C(COCCN)NC(C)=C(C(=O)OC)C1c1ccccc1Cl (stereo not given)	65.6*!	.	2.8	17.7
COc1cccc(NC(=O)c2nc(SC)ncc2Cl)c1	13.6	1.7	-1.5	-1.8
COCCNC(=O)CSC1=N/C(=C/c2ccc(Cl)c(Cl)c2)C(=O)N1c1ccccc1F	22.9	2.8	56.6*	3.7
Cc1ccc(S(=O)(=O)Nc2ccc(Cl)cc2)cc1NC(=O)c1cc2c(s1)CCCC2	61.8*	-2.9	72.4*	-1.0
O=C(Nc1ccc2c(c1)OCCO2)C(c1cc2ccccc2o1)N1CCC(Cc2ccccc2)CC1 (stereo not given)	85.1*	.	89.5*	13.6
C=C1C(=O)C23C(O)C1CCC2C12CCCC(C)(COC(C)=O)C1C(O)C3(O)OC2 (stereo not given)	76.8*	.	101.1*	97.9*
O=[N+]([O-])c1cccc(-c2cc(-c3cc(Br)ccc3O)[nH]n2)c1	32.8	0.5	83.7*	12.0
CCCCCCc1cc2cc(S(=O)(=O)c3ccc(F)c(Cl)c3)c(=O)oc2cc1O	58.1*	4.1	53.8*	14.9
O=C(C[C@@H]1CC[C@H](NC(=O)Nc2cc(F)ccc2F)[C@H](CO)O1)Nc1ccccc1	.	.	.	15.2
Cc1ccc(NC(=O)c2cc(=O)c3ccccc3o2)cc1S(=O)(=O)N1CCCCC1	56.9*	2.9	-18.2	27.9
C[C@@H]1CN([C@@H](C)CO)C(=O)c2cc(C3=CCCC3)cnc2O[C@H]1CN(C)Cc1ccc(C(=O)O)cc1	.	.	.	1.6
CCOC(=O)c1ccc(NC(=O)c2nc(S(=O)(=O)Cc3ccccc3)ncc2Cl)cc1	63.0*	2.5	62.5*	-9.1
C[C@@H]1CN([C@@H](C)CO)C(=O)Cc2cc(NS(C)(=O)=O)ccc2O[C@H]1CN(C)Cc1ccc(C(=O)O)cc1	.	.	.	2.7
C=C(C)Cn1cnc2cc(C)c(C)cc21	-4.2	-3.8	86.0*	3.1
SMILES	TROY signal inh	HSP90 inh	TWEAK Fn14 block	LGR2 inh
Cc1ccc(S(=O)c2snnc2C)cc1 (stereo not given)	-11.7	3.8	7.4	-10.0
O=[N+]([O-])c1ccc(Sc2cccc[n+]2[O-])c2nonc12	86.3*	23.7*	93.8*	25.1
CN(c1ccccc1)S(=O)(=O)c1ccc(NC(=O)c2nc(S(C)(=O)=O)ncc2Cl)cc1	71.0*	0.0	93.2*	9.8
Cc1ccc2nc(-c3ccc(SCC(=O)O)nc3)[nH]c2c1	6.5	9.2	28.1	.
CC(C)(C)c1ccc(Oc2ccc(NC(=O)c3ccco3)cn2)cc1	12.2	-0.7	78.2*	13.3
C=CCN1C(=O)N(c2ccc(F)cc2)C(=O)C1CC(=O)Nc1ccc(Cl)cc1 (stereo not given)	2.7	2.1	80.2*	-5.8
COc1ccc(C(=O)Sc2ccc(Cl)cc2)cc1OC	5.3	-0.3	57.4*	.
O=C(NC12CC3CC(CC(C3)C1)C2)c1ccc(-c2cccc(Cl)c2)o1	72.6*	16.6*	68.1*	-32.7
CC(C)c1nc(Cl)c(C#N)c2c1CCCC2	0.9	-3.5	51.9*	-8.7
O=C(CCCN1C(=O)/C(=C/c2ccccc2Cl)SC1=S)NNC(=O)c1ccncc1	68.0*	5.3	78.5*	14.3
CCCNC(=O)NS(=O)(=O)c1ccc(Cl)cc1	-2.6	-1.8	2.3	6.6
COC(=O)c1cc(=O)nc(NN=Cc2ccccc2)s1	.	.	.	-10.7
CN(C)S(=O)(=O)c1cccc(NC(=S)Nc2cccc3cnccc23)c1	43.5	12.4	72.8*	19.0
O=c1cccc2c1c1cc[nH]c3ccc(=O)n2c31	40.9	.	54.2*	15.1
CC(C)C#Cc1ccc2c(c1)O[C@H](CN(C)C(=O)c1cccnc1)[C@H](C)CN([C@H](C)CO)S2(=O)=O	.	.	.	-3.0
O=C(CSc1ncnc2ccccc12)Nc1ccc2c(c1)OCO2	-13.5	-5.9	64.9*	-36.6
Cc1nc(N)sc1-c1csc(Nc2ccc(Cl)cn2)n1	-13.0	12.5	15.6	-8.8
C[C@@H]1CN([C@@H](C)CO)C(=O)CCCn2cc(nn2)CO[C@@H]1CN(C)C(=O)OCc1ccccc1	.	.	.	-4.4
CC(=O)N(C)C[C@@H]1Oc2ncc(-c3ccccc3C)cc2C(=O)N([C@H](C)CO)C[C@H]1C	.	.	.	8.3
O=C(NOCc1ccccc1)c1ccc(Cl)cc1	30.5	.	65.9*	43.7
Nc1nc(=S)c2ncn(C3CCCCC3)c2[nH]1	63.9*	.	-7.4	4.8
O=C(Oc1cccc(Nc2ncnc3ccccc23)c1)c1cccnc1	14.8	1.4	9.0	.
Cn1c(=O)oc2cc(S(=O)(=O)Nc3ccc4c(c3)OCCO4)ccc21	5.1	-0.5	65.5*	.
O=C(C[C@H]1CC[C@@H]2[C@H](COC[C@@H](O)CN2Cc2ccc(C(F)(F)F)cc2)O1)NCCc1ccccc1	.	.	.	-4.2
CC(C)NC(=O)Nc1ccc2c(c1)C(=O)N([C@@H](C)CO)C[C@H](C)[C@@H](CN(C)Cc1ccc(Oc3ccccc3)cc1)O2	.	.	.	15.7
SMILES	TROY signal inh	HSP90 inh	TWEAK Fn14 block	LGR2 inh
O=S(=O)(Nc1ccc2c(c1)OCCO2)c1cccs1	74.0*	9.2	89.8*	8.5
COc1ccc(-c2cccc(NC(=O)c3ccco3)c2)nn1	-8.6	.	3.9	1.5
CC(C)NC(=O)N1CC(=O)N2[C@@H](CO)[C@H](c3ccc(/C=C/c4ccccc4)cc3)[C@@H]2C1	.	.	.	10.2
COc1ccc(CS(=O)(=O)/C(Cl)=C(/Cl)C(=O)Nc2ccc(OC)nc2)cc1	80.1*	6.0	99.5*	.
COc1ccc(C=C2CCc3ccccc3C2=O)cc1	61.3*	.	93.8*	3.8
CC(=O)Nc1cccc(NC(=O)C2CCCN2C(=O)Nc2cccc(C)c2)c1 (stereo not given)	-1.0	1.0	-0.3	.
Cc1ccc(C)c(S(=O)(=O)Nc2ccccc2C(=O)Nc2cc(C)on2)c1	32.0	-4.8	28.2	.
COc1ccc2[nH]cc(C(=O)CCl)c2c1	12.3	0.9	56.5*	18.1
Cc1ccc2[nH]c3c(=O)n(CCc4cnc[nH]4)cnc3c2c1	53.2*	-0.1	14.6	.
